According to PubChem BioAssay (Tox21):
“And” between values parts separate entries of the source, which are not always exact repeats. Identical values can stand only once. Results filed as inconclusive are left out. The source made the active and inactive calls. Unless noted, calls follow the shape of the dose curve; as a rule, active = well fitted curve in the direction sought with a large enough effect in the repeat runs; inconclusive = weak or mixed curves; inactive = no such curve, though single readings can be large; an effect the other way counts as inactive or inconclusive.

What was measured:
[1] = qHTS assay to identify small molecule agonists of H2AX (AID 1224845; active = well fitted activation curve with a large enough effect in the signal ratio in the repeat runs, not every such curve was filed as active; the % refers to the signal ratio; also: potency is read from the fitted curve at half-maximal effect)
How it was run: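 Wild-type CHO-K1 cells, plated overnight, exposed 3hr at 37C to 15 concentrations (0.76% DMSO final). Lysed, then HTRF anti-pH2AX (S139) cryptate and anti-H2AX-d2 antibodies, 24 hr room temperature; 665/620 nm emission read.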

[2] = qHTS assay to identify small molecule antagonists of the estrogen related receptor (ERR) signaling pathway from Tox21 library (AID 1224848); also: nearly all actives have a fitted effect of over 50% in size; also: potency is read from the fitted curve at half-maximal effect
How it was run: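 Quantitative high-throughput format: ERR reporter cells (2,000/well) pre-incubated 6 h, treated 18 h at 37 C with compounds in DMSO alongside positive and negative controls, then read by ONE-Glo luminescence.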

[3] = qHTS assay to identify small molecule agonists of the estrogen related receptor (ERR) signaling pathway from Tox21 library (AID 1224849; calls by dose curve; also: nearly all actives have a fitted effect of over 15% in size); conditions: ERR reporter cell line, ONE-Glo luciferase, 18 h; at 92.4 µM (top of the series) unless noted
How it was run: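 Luciferase activity in ERR pathway reporter cells served as the agonist readout; exposure lasted 18 h at 37 C, with ONE-Glo detection after 30 min at room temperature.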

[4] = qHTS RealTime-Glo MT Cell Viability Assay in HepG2 cells - 24 hour (AID 1224867); also: nearly all actives have a fitted effect of over 50% in size; also: potency is read from the fitted curve at half-maximal effect
How it was run: (§1)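 Cell number in HepG2 cultures estimated from NanoLuc luminescence generated by metabolic reduction of a prosubstrate by living cells. The homogeneous, nonlytic format allowed repeated reads at 0, 8, 16, 24, 32 and 40 h of compound exposure.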

[5] = qHTS RealTime-Glo MT Cell Viability Assay in HEK293 cells - 32 hour (AID 1224868); also: nearly all actives have a fitted effect of over 50% in size; also: potency is read from the fitted curve at half-maximal effect
How it was run: (§2)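 Homogeneous bioluminescent viability format in HEK293 cells (600 cells/well). Following 5 h at 37 C/5% CO2, 23 nL compound was pintooled; the signal was measured repeatedly during 40 h incubation.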

[6] = A CellTox Green Cytotoxicity Assay to monitor cytotoxicity in HEK293 cells - 0 hour (AID 1224869); also: nearly all actives have a fitted effect of over 50% in size
How it was run: (§3)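 Real-time, in one plate: 600 HEK293 cells/well with dead-cell DNA dye, pinned compound after 5 h, 37 C incubation over 40 h; viable cells give no appreciable fluorescence.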

[7] = qHTS RealTime-Glo MT Cell Viability Assay in HepG2 cells - 40 hour (AID 1224870); also: nearly all actives have a fitted effect of over 50% in size
How it was run: (§4)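 HepG2 cells (600/well) mixed with RealTime-Glo MT reagent, settled 5 h at 37 C/5% CO2 before compound addition. Nonlytic NanoLuc luminescence from viable-cell prosubstrate reduction read repeatedly during 40 h treatment at 37 C.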

[8] = A CellTox Green Cytotoxicity Assay to monitor cytotoxicity in HEK293 cells - 40 hour (AID 1224871); also: nearly all actives have a fitted effect of over 45% in size; also: potency is read from the fitted curve at half-maximal effect
How it was run: as §3

[9] = qHTS RealTime-Glo MT Cell Viability Assay in HEK293 cells - 16 hour (AID 1224872); also: nearly all actives have a fitted effect of over 50% in size; also: potency is read from the fitted curve at half-maximal effect
How it was run: as §2

[10] = qHTS RealTime-Glo MT Cell Viability Assay in HEK293 cells - 40 hour (AID 1224874); conditions: RealTime-Glo luminescence; max response: active compounds read low; also: nearly all actives have a fitted effect of over 50% in size; also: potency is read from the fitted curve at half-maximal effect
How it was run: (§5)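 Kinetic, non-lysing viability readout. Seed HEK293 (600/well) with reagent, incubate 5 h at 37 C/5% CO2, pin 23 nL compound in DMSO, incubate at 37 C, read luminescence at 0, 8, 16, 24, 32, 40 h.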

[11] = A CellTox Green Cytotoxicity Assay to monitor cytotoxicity in HEK293 cells - 24 hour (AID 1224875); also: nearly all actives have a fitted effect of over 45% in size
How it was run: as §3

[12] = A CellTox Green Cytotoxicity Assay to monitor cytotoxicity in HepG2 cells - 16 hour (AID 1224876); also: nearly all actives have a fitted effect of over 45% in size
How it was run: (§6)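 Cytotoxicity was tracked as dead-cell DNA fluorescence in HepG2 cells treated with test compounds at 37 C; each time-point value comes from one kinetic series spanning 0, 8, 16, 24, 32 and 40 h.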

[13] = qHTS RealTime-Glo MT Cell Viability Assay in HepG2 cells - 32 hour (AID 1224877); also: nearly all actives have a fitted effect of over 55% in size; also: potency is read from the fitted curve at half-maximal effect
How it was run: as §1

[14] = A CellTox Green Cytotoxicity Assay to monitor cytotoxicity in HepG2 cells - 24 hour (AID 1224878); also: nearly all actives have a fitted effect of over 45% in size
How it was run: as §6

[15] = A CellTox Green Cytotoxicity Assay to monitor cytotoxicity in HepG2 cells - 40 hour (AID 1224879); also: nearly all actives have a fitted effect of over 40% in size; also: potency is read from the fitted curve at half-maximal effect
How it was run: as §6

[16] = qHTS RealTime-Glo MT Cell Viability Assay in HEK293 cells - 0 hour (AID 1224880); also: nearly all actives have a fitted effect of over 45% in size; also: potency is read from the fitted curve at half-maximal effect
How it was run: as §5

[17] = A CellTox Green Cytotoxicity Assay to monitor cytotoxicity in HEK293 cells - 32 hour (AID 1224881); also: nearly all actives have a fitted effect of over 40% in size; also: potency is read from the fitted curve at half-maximal effect
How it was run: as §3

[18] = qHTS assay to identify small molecule agonists of H2AX - cell viability counter screen (AID 1224847; calls by dose curve; also: top concentration of the series differs between compounds; nearly all actives have a fitted effect of over 30% in size)
How it was run: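 Viability of CHO-K1 (wild type) cells after 3 hr compound exposure was measured by CellTiter-Glo luminescence.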

[19] = qHTS RealTime-Glo MT Cell Viability Assay in HepG2 cells - 8 hour (AID 1224873); also: nearly all actives have a fitted effect of over 55% in size; also: potency is read from the fitted curve at half-maximal effect
How it was run: as §4

[20] = qHTS assay to identify small molecule agonists of the hypoxia (HIF-1) signaling pathway (AID 1224846; active = well fitted activation curve with a large enough effect in the signal ratio in the repeat runs, not every such curve was filed as active; the % refers to the signal ratio)
How it was run: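 ME-180 HRE-bla reporter cells; compounds in DMSO, 17 h at 37C; read-out beta-lactamase via CCF4-AM FRET.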
% is scaled to controls: 0 for no effect and ±100 for the full control effect.

CCCCCCc1ccc(-c2ccc(C#N)cc2)cc1
inactive: Potency [1] | Potency [2] | activity change, positive = activation [3] 1.68% | Potency [4] | Potency [5] | Potency [6] | Potency [7] | Potency [8] | Potency [9] | max response [10] -15.1% | Potency [11] | Potency [12] | Potency [13] | Potency [14] | Potency [15] | Potency [16] | Potency [17]

CC(CC=O)c1ccccc1 (stereo not given)
inactive: Potency [1] | Potency [18] | Potency [4] | Potency [6] | Potency [7] | Potency [8] | Potency [9] | Potency [19] | max response [10] 0.684% | Potency [11] | Potency [12] | Potency [13] | Potency [14] | Potency [15] | Potency [16] | Potency [17]

C=CC(=O)OCCOCCOCCOCCOC(=O)C=C
inactive: Potency [6] | Potency [11] | Potency [14] | Potency [16]
active: Potency [1] 50.8 µM and 50 µM | Potency [4] 43.2 µM | Potency [5] 34.8 µM and 24.3 µM | Potency [8] 49.2 µM and 48.5 µM | Potency [9] 43.2 µM | Potency [10] 31.1 µM and 19.3 µM | Potency [13] 48.5 µM | Potency [15] 24.7 µM and 13.7 µM | Potency [17] 54.4 µM

COCCCN1CCC(NC(=O)c2cc(Cl)c(N)c3c2OCC3)CC1
inactive: Potency [20] | Potency [18] | Potency [2] | activity change, positive = activation [3] 5.44% [at 42.5 µM] | Potency [4] | Potency [5] | Potency [6] | Potency [7] | Potency [8] | Potency [9] | max response [10] -14% | Potency [11] | Potency [12] | Potency [13] | Potency [14] | Potency [15] | Potency [16] | Potency [17]

Cc1c(N)cccc1[N+](=O)[O-]
inactive: Potency [20] | Potency [18] | Potency [2] | activity change, positive = activation [3] -14.7% | Potency [4] | Potency [5] | Potency [6] | Potency [7] | Potency [8] | Potency [9] | Potency [19] | max response [10] -13.1% | Potency [11] | Potency [13] | Potency [14] | Potency [15]

COC(=O)C1=C(C)NC(COC(N)=O)=C(C(=O)OC(C)C)C1c1cccc(Cl)c1Cl (stereo not given)
inactive: Potency [1] | activity change, positive = activation [3] -36.5% [at 42.5 µM] | Potency [6] | Potency [8] | Potency [11] | Potency [17]
active: Potency [2] 26.6 µM | Potency [5] 26.8 µM | Potency [9] 26.8 µM | Potency [19] 23.9 µM | Potency [10] 26.8 µM | Potency [13] 19 µM | Potency [16] 2.68 µM

C=C1C(=C/C=C2\CCC[C@]3(C)[C@@H]([C@H](C)/C=C/[C@@H](O)C4CC4)CC[C@@H]23)C[C@@H](O)C[C@@H]1O
active: Potency [2] 13.3 µM | Potency [5] 16.9 µM | Potency [9] 19 µM | Potency [10] 8.49 µM
inactive: Potency [1] | activity change, positive = activation [3] -57.7% [at 42.5 µM] | Potency [4] | Potency [6] | Potency [7] | Potency [19] | Potency [11] | Potency [13] | Potency [14] | Potency [15] | Potency [16]

CC[N+]1(CC)CCC(=C(c2ccccc2)c2ccccc2)C1C (stereo not given)
inactive: Potency [1] | Potency [18] | Potency [4] | Potency [6] | Potency [7] | Potency [8] | Potency [9] | Potency [19] | Potency [11] | Potency [12] | Potency [15] | Potency [16] | Potency [17]

CCOC(=O)NCCOc1ccc(Oc2ccccc2)cc1
active: Potency [2] 19.3 µM | Potency [10] 21.9 µM
inactive: Potency [1] | activity change, positive = activation [3] -42.2% | Potency [4] | Potency [6] | Potency [7] | Potency [8] | Potency [19] | Potency [11] | Potency [12] | Potency [13] | Potency [15]

C#Cc1cccc(Nc2ncnc3cc(OCCOC)c(OCCOC)cc23)c1
inactive: Potency [1] | activity change, positive = activation [3] -38.1% [at 42.5 µM] | Potency [4] | Potency [5] | Potency [6] | Potency [7] | Potency [8] | Potency [9] | Potency [19] | max response [10] -23.8% | Potency [11] | Potency [13] | Potency [14] | Potency [15] | Potency [16] | Potency [17]
active: Potency [2] 6.68 µM

CC1(c2ccccc2)OC(C(=O)O)=CC1=O (stereo not given)
inactive: Potency [1] | Potency [18] | Potency [4] | Potency [6] | Potency [7] | Potency [8] | Potency [9] | max response [10] 2.42% | Potency [11] | Potency [12] | Potency [13] | Potency [14] | Potency [15] | Potency [16]

CC(=O)c1ccc2c(c1)N(CCCN(C)C)c1ccccc1S2
inactive: Potency [1] | Potency [18] | Potency [4] | Potency [6] | Potency [7] | Potency [8] | Potency [9] | Potency [19] | Potency [11] | Potency [12] | Potency [16] | Potency [17]

COc1cc(C(=O)OCCCN2CCCN(CCCOC(=O)c3cc(OC)c(OC)c(OC)c3)CC2)cc(OC)c1OC
inactive: Potency [20] | Potency [18] | Potency [2] | activity change, positive = activation [3] -15% [at 42.5 µM] | Potency [4] | Potency [6] | Potency [7] | Potency [19] | Potency [12] | Potency [13] | Potency [16]
active: Potency [5] 9.52 µM | Potency [9] 5.35 µM | Potency [10] 9.52 µM | Potency [15] 23.9 µM

Clc1ccc(Cn2c(CN3CCCC3)nc3ccccc32)cc1
inactive: Potency [1] | Potency [18] | Potency [4] | Potency [6] | Potency [7] | Potency [19] | Potency [11] | Potency [12] | Potency [13] | Potency [14] | Potency [15] | Potency [16] | Potency [17]
